In PubChem BioAssay (NCATS):
Results filed as inconclusive are left out. Active and inactive are the calls of the source. The call rests on the fitted dose curve; in most records, active means well fitted curve in the direction sought with a large enough effect; inconclusive means small, poorly fitted or top-dose-only effect, or another doubt; inactive means no such curve, though single readings can be large; an effect the other way counts as inactive or inconclusive.

Assays:
[1] = KB-8-5-11 Cancer Cell Toxicity qHTS against the NCATS CANVASS Library (AID 1347364); further: series mostly up to about 46 µM; nearly all actives have a fitted effect of over 75% in size
Summary of the method: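 Plate 500 KB-8-5-11 cells per well in DMEM + 10% FBS, add compounds by pin transfer, incubate 72 hr at 37C. Add CellTiter-Glo, wait 10 minutes at room temperature, read luminescence.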

[2] = KB-3-1 Cancer Cell Toxicity qHTS against the NCATS CANVASS Library (AID 1347366); conditions: outcome: dose series up to 46.1 µM; further: nearly all actives have a fitted effect of over 75% in size
Summary of the method: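 Luminescence from CellTiter-Glo (10 min, room temperature) measured KB-3-1 viability after 72 hr compound exposure at 37C. Cells were seeded at 500/well and tested in an 11-point series.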

[3] = qHTS for ATAD5 Agonist screened against the NCATS CANVASS Library (AID 1347367);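 further: luciferase reporter driven by ATAD5 which rises upon DNA damage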
Summary of the method: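 HEK293T-ATAD5 luc reporter; 2000 cells/well; 5hr settle; cpd 11-pt qHTS; 16hr 37C 5% CO2 dark; viability by CellTiter-Fluor (AFC fluorescence); then luciferase luminescence, 30min RT.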

[4] = MCF7 Cancer Cell Toxicity qHTS against the NCATS CANVASS Library (AID 1347369); conditions: outcome: dose series up to 46 µM
Summary of the method: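 Cells seeded at 500/well, then compound pinned. Plates incubated 72 hr at 37C, 5% CO2. CellTiterGlo added; luminescence read.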

[5] = target: Nuclear receptor subfamily 1 group I member 3 (Homo sapiens) (UniProt Q14994); test: qHTS for Constitutive Androstane Receptor (CAR) Antagonist screened against the NCATS CANVASS Library (AID 1347372);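 further: cells stimulated with 50 nM CITCO agonist so inhibition reflects antagonism; luciferase from CYP2B6 promoter reporter driven by hCAR in HepG2 cells; series mostly up to about 46 µM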
Sequence of Nuclear receptor subfamily 1 group I member 3 (Homo sapiens) (Q14994 whole entry, looked up): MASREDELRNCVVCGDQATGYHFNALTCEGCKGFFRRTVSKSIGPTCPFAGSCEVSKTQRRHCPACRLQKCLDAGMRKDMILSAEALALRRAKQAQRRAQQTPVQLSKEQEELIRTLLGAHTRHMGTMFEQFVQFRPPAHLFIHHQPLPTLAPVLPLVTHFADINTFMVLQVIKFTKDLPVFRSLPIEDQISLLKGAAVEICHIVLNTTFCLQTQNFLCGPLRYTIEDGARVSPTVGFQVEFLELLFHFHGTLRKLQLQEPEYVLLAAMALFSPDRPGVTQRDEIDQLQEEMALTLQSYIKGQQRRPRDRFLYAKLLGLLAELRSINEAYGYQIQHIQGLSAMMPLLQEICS
Summary of the method: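 HepG2-CYP2B6-hCAR double-stable cells plated, 4hr attach; cpd pin-transferred; CITCO 50 nM final; 24hr 37C/5% CO2; CellTiter-Fluor 1hr (fluorescence), then ONE-Glo luminescence.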

[6] = target: Nuclear receptor subfamily 1 group I member 3 (Homo sapiens) (UniProt Q14994); test: qHTS for Constitutive Androstane Receptor (CAR) Agonist screened against the NCATS CANVASS Library (AID 1347373);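 further: every well also contained 1.5 µM PK11195 alongside the test compound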; further: potency means the concentration at half of the fitted maximal effect
Summary of the method: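 HepG2-hCAR-CYP2B6 cells, 2500/well, attached 4hr; cpd + PK11195 1.5uM final; 24hr 37C 5% CO2. CellTiter-Fluor viability read, then ONE-Glo luminescence for CAR activation.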

[7] = qHTS for Hypoxia signaling pathway (HIF-1) antagonists against the NCATS CANVASS Library (AID 1347374);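 further: HRE-bla ME-180 cells stimulated with cobalt chloride to stabilize HIF-1alpha; series mostly up to about 38 µM; nearly all actives have a fitted effect of over 60% in size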
Summary of the method: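 HRE-bla ME-180 cells in medium with 0.5% dialyzed FBS received compounds (11-point series) plus CoCl2 (60 uM addition stock) for 17 hrs at 37C. Beta-lactamase activity read with CCF4 (405 nm ex, 460/530 nm em); CellTiter-Glo viability measured in same wells.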

[8] = qHTS for Hypoxia signaling pathway (HIF-1) agonists against the NCATS CANVASS Library (AID 1347375)
Summary of the method: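 ME-180 HRE-bla reporter cells; 2,000/well, 0.5% dialyzed FBS; cpd added after 5 h, 17 h 37C/5% CO2; CCF4-AM 2 h RT; FRET 460/530 nm; CellTiter-Glo viability same wells, 30 min.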

[9] = 10-beta competent E. coli microbial cell viability qHTS against the NCATS CANVASS Library (AID 1347376); further: series mostly up to about 46 µM
Summary of the method: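 E. coli 10-beta, 0.2 OD; cpds 11-pt; o/n 37C, 5% CO2; BacTiter-Glo 20 min RT; luminescence (ATP) = viable cells. Daunomycin ctrl.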

[10] = DH5-alpha competent E. coli microbial cell viability qHTS against the NCATS CANVASS Library (AID 1347377); conditions: outcome: dose series up to 91.4 µM unless noted
Summary of the method: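 qHTS, 11-pt; E. coli DH5-alpha, 0.2 OD; o/n 37C/5% CO2; BacTiter-Glo, 20 min RT; luminescence.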

[11] = qHTS for H2AX Agonists against the NCATS CANVASS Library (AID 1347378);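 further: phospho-H2AX S139 level in CHO-K1 lysates by TR-FRET emission ratio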
Summary of the method: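 CHO-K1, 1000 cells/well, o/n 37C; cpd several conc, 3 hr 37C, 0.76% DMSO; lyse 30 min RT; cryptate anti-pH2AX(S139) + d2 anti-H2AX, 24 hr RT; HTRF 665/620.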

[12] = qHTS for Antimalaria activity screened against the NCATS CANVASS Library (AID 1347380); further: nearly all actives have a fitted effect of over 40% in size; further: potency means the concentration at half of the fitted maximal effect
Summary of the method: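 Dd2 strain, infected erythrocytes 2.5% Hct final / 0.3% parasitemia. 11-pt qHTS titration, 72 h, 37C, 5% O2, 5% CO2. Lysis buffer + SYBR Green, 18 h, fluorescence 485/535 nm.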

[13] = Inflammasome Signaling qHTS Counterscreen: IL-1-beta AlphaLISA counterscreen against the NCATS CANVASS Library (AID 1347381);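 further: cell-free check with purified IL-1β in medium and no THP-1 cells; series mostly up to about 57 µM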
Summary of the method: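 Cell-free interference check: compounds added to medium spiked with 4 pg purified IL-1β. Anti-IL-1β acceptor beads (6 ug/mL) with 0.6 nM biotinylated antibody added for 1 h at RT, then streptavidin donor beads (24 ug/mL) for 30 min in the dark. AlphaLISA read at 680/615 nm.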

[14] = Cytotoxicity qHTS for assessment of Hepg2 cells membrane integrity screened against the NCATS CANVASS Library (AID 1347387)
Summary of the method: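 qHTS, 11-pt conc. series, 0.59 nM - 46 uM final; HepG2 2000 cells/well, overnight attachment; 5 hr compound exposure 37C/5% CO2; CytoTox-ONE, 10 min RT; fluorescence ex560/em590 = LDH from damaged membranes.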

[15] = qHTS for Activators of p53 Stress Response Pathway screened against the NCATS CANVASS Library (AID 1347388)
Summary of the method: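 Beta-lactamase reporter driven by p53 response elements in HCT-116 cells, read as the 460 nm/530 nm emission ratio after CCF4 loading, following 16 h of exposure to an 11-point series. Cell viability was measured in the same wells by CellTiter-Glo luminescence.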

[16] = SDT Cancer Cell Toxicity qHTS against the NCATS CANVASS Library (AID 1347365);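 further: SDT canine glioma cells 500 per well in 1536 well plates; series mostly up to about 46 µM; nearly all actives have a fitted effect of over 60% in size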
Summary of the method: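 qHTS, SDT dog glioma line, 500 cells/well; cpds 11 pts; 72 hr, 37C, 5% CO2; CellTiterGlo ATP luminescence.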

[17] = G06 Cancer Cell Toxicity qHTS against the NCATS CANVASS Library (AID 1347368); conditions: outcome: dose series up to 46.1 µM; further: nearly all actives have a fitted effect of over 60% in size
Summary of the method: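 Dog G06 glioma line, 500 cells/well; cpds pin-transferred, 11-pt; 72 hr, 37C/5% CO2; CellTiterGlo luminescence (ATP) endpoint.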

[18] = qHTS for ATAD5 Antagonist screened against the NCATS CANVASS Library (AID 1347370);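 further: HEK293T cells carrying an ATAD5 luciferase reporter co-treated with 10 µM 5-fluorouridine; series mostly up to about 46 µM; nearly all actives have a fitted effect of over 65% in size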
Summary of the method: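 HEK293T cells with stably integrated ATAD5-luciferase reporter, 2000/well, 5 h attachment; compounds plus 10 µM 5-fluorouridine, 16 h at 37 °C. Luciferase luminescence read, with CellTiter-Fluor viability read first.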

[19] = J3T Cancer Cell Toxicity qHTS against the NCATS CANVASS Library (AID 1347371); conditions: outcome: dose series up to 46.1 µM
Summary of the method: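 Cells plated at 500 per well, compounds pin-transferred, plates incubated 72 hr at 37C, then CellTiterGlo added and luminescence read to measure ATP content.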

[20] = qHTS for Inflammasome Signaling Inhibitors: IL-1-beta AlphaLISA screen against the NCATS CANVASS Library (AID 1347379); conditions: outcome: dose series up to 57.5 µM;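 further: human THP-1 cells primed with LPS then triggered with ATP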
Summary of the method: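 THP-1 cells pretreated 1 hr with compound (up to 57.5 uM final), then stimulated with LPS (250 ng/mL final) and ATP (1.25 mM final). Secreted IL-1B measured by AlphaLISA after 16 hr; glyburide as positive control.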

Measured: Potency

CC(=O)O[C@H]1C[C@@]2(C)[C@@H](CC[C@H]3[C@@]4(C)C=CC(=O)[C@@H](C)[C@@H]4[C@H](OC(C)=O)C(=O)[C@@]32C)/C1=C(\CCC=C(C)C)C(=O)O
active: [12] 10.6 µM
inactive: [1] | [2] | [3] | [4] | [5] | [6] | [7] | [8] | [9] | [10] inactive [at 46.1 µM] | [11] | [13] | [14] | [15]

C/C(=C\CC/C(C)=C/CC[C@]1(C)CCc2cc(O)cc(C)c2O1)CC/C=C(\C)C(=O)O
not listed: [7] | [10] | [12] | [15]
inactive: all other assays above

CC(C)c1ccc2c(c1)CCC1[C@](C)(C(=O)O)CCC[C@]21C (some centres not stated)
not listed: [6]
inactive: all other assays above

O=C(/C=C/C=C/c1ccc2c(c1)OCO2)N1CCCCC1
active: [6] 4.14 µM
not listed: [1] | [7] | [8]
inactive: all other assays above
